Source: PubChem BioAssay (NCI)
About 79,000 compounds went through this panel and 15% of them were active in at least one assay; those are over-represented in the sample as a whole. Calls of active or inactive are those of the source. Rule as the data show it: active = growth inhibition above about 70%; inactive = the rest.

Assay: NCI Yeast Anticancer Drug Screen. Data for the sgs1 mgt1 strain (AID 161);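 also: 0% = growth of cultures given vehicle only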
Settings: S. cerevisiae sgs1 mgt1 strain, at 50.0 µM (retest, dose inferred, filed as 5.0), hits give high values
Outline: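 Yeast cells carrying a defined DNA-repair defect were exposed to test compounds. Growth inhibition was measured relative to vehicle-treated controls.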

Compound | growth inhibition
OCCSCc1cc(Cl)cc(Cl)c1O | 90% (active)
CC(=O)Nc1ccccc1C(O)(c1ccccc1)c1ccccc1 | 1% (inactive)
Cc1cc(N=Nc2ccccc2C)c(N)cc1N | 90% (active)
O=C(Nc1ccc(Cl)cc1)Nc1nnc(/C=C/c2ccc(Cl)c(Cl)c2)o1 | 0% (inactive)
CCCCCCCCCCCC(=O)OCCOC(=O)CCCCCCCCCCC | -7% (inactive)
CCN(C(C)=O)c1ccc2c(c1)Cc1ccccc1-2 | 97% (active)
O=[N+]([O-])c1cccn2nc(C3OC(CO)C(O)C3O)nc12 (stereo not drawn) | 7% (inactive)
Oc1cc(CNCc2ccccc2)c(O)c(CNCc2ccccc2)c1 | 11% (inactive)
N#CSC#Cc1ccc(C#CSC#N)cc1 | 97% (active)
O=C(O)/C=C/C(=O)NNc1nc2ccccc2s1 | -25% (inactive)
COc1ccc2c(c1)[n+]([O-])c(-c1ccc(C)cc1)c(N)[n+]2[O-] | 100% (active)
C=CCc1cc([N+](=O)[O-])ccc1O | 87% (active)
CC(C)C1=CC23CCC4C(C)(C(=O)O)CCCC4(C)C2CC1c1c(O)ccc(O)c13 (stereo not drawn) | 99% (active)
NC(=O)C(CCc1cccc2ccccc12)c1ccccc1 (stereo not drawn) | 24% (inactive)
CC(CO)CCC(=O)C(C)C1C(=O)CC2CC3CC(O)CCC3(C)CC21C (stereo not drawn) | 48% (inactive)
Oc1c(Cl)cc(Cl)cc1/C=C1\C=Nc2ccccc21 | 5% (inactive)
CCCC(C(=O)OCCN1CCCC1(C)C)C1CCCC1 (stereo not drawn) | 58% (inactive)
OCCN1CCN(CCCN2c3cc(Cl)ccc3Sc3ccsc32)CC1 | 95% (active)
O=C(O)/C=C/c1ccc2c(c1)CCCC2 | 79% (active)
CC(NNC(=S)N1CCCC1)c1ccc2ccccc2n1 (stereo not drawn) | 96% (active)

Compound | growth inhibition
c1cc(CCSSCCc2ccncc2)ccn1 | 79% (active)
CCOC(=O)C(N=Nc1ccc(Br)c(C)c1)C(C)=O (stereo not drawn) | 92% (active)
N#CC(C(=O)CCCC(=O)Nc1cccc([N+](=O)[O-])c1)c1cccc2ccccc12 (stereo not drawn) | 7% (inactive)
Cc1ccc(S(=O)(=O)NNC(=O)c2sc(-c3nc(C)c(C(=O)NNS(=O)(=O)c4ccc(C)cc4)s3)nc2C)cc1 | 99% (active)
Nc1nc(Cl)cc(Nc2ccc(Cl)c(Cl)c2)n1 | 77% (active)
CN(C)C=Nc1c2ccccc2nc2ccccc12 | 65% (inactive)
Cc1cc(N=[N+]=[N-])c2cc(C3CCCCC3)ccc2n1 | 99% (active)
CCN(CC)C(=O)CCCCC(=O)OC(C)C | -12% (inactive)
CC12CCC(C(Br)(Br)C1=O)C2(C)C (stereo not drawn) | 56% (inactive)
CCCCCCCCN(CCCCCCCC)C(=O)C(C)O (stereo not drawn) | 99% (active)
O=C1C=CC(=O)C1=Cc1ccc(Cl)c(Cl)c1 | 98% (active)
COc1ccc([N+](=O)[O-])cc1NC(=O)Nc1ccc(C(=O)OCC(C)C)cc1 | 48% (inactive)
CCOC(=O)n1c2ccccc2c(=O)n1CCO | -12% (inactive)
CC(=O)OC12CCC3C4CC=C5CC(O)CCC5(C)C4C(=O)C3C1(C)N1CC(C)CC(O)C1C2C (stereo not drawn) | 68% (inactive)
Cc1cccnc1NC(=S)Nc1ccccc1Cl | 99% (active)
CS(=O)(=O)OCCN(CCOS(C)(=O)=O)c1ccc(C=Nc2ccc(-c3cnc(-c4ccc(Cl)cc4)s3)cc2)c(Cl)c1 | 90% (active)
CC1(Cc2ccccc2)CCCC(C=O)C1=O.[Cu+2] (stereo not drawn) | 98% (active)
C[N+]1(c2ccccc2)C=C(c2ccccc2)SC1=S (stereo not drawn) | 36% (inactive)
CC12CCC3c4cc(O)ccc4CCC3C1CCC2O (stereo not drawn) | 81% (active)

Same assay, conditions: S. cerevisiae sgs1 mgt1 strain, at 50.0 µM, hits give high values

Compound | growth inhibition
OCCSCc1cc(Cl)cc(Cl)c1O | 78.7% (active)
CC(=O)Nc1ccccc1C(O)(c1ccccc1)c1ccccc1 | 16.4% (inactive)
Cc1cc(N=Nc2ccccc2C)c(N)cc1N | 99.5% (active)
O=C(Nc1ccc(Cl)cc1)Nc1nnc(/C=C/c2ccc(Cl)c(Cl)c2)o1 | 3.6% (inactive)
CCCCCCCCCCCC(=O)OCCOC(=O)CCCCCCCCCCC | -20.6% (inactive)
CCN(C(C)=O)c1ccc2c(c1)Cc1ccccc1-2 | 96.8% (active)
O=[N+]([O-])c1cccn2nc(C3OC(CO)C(O)C3O)nc12 (stereo not drawn) | -14.7% (inactive)
Oc1cc(CNCc2ccccc2)c(O)c(CNCc2ccccc2)c1 | 5.25% (inactive)
N#CSC#Cc1ccc(C#CSC#N)cc1 | 85% (active)
O=C(O)/C=C/C(=O)NNc1nc2ccccc2s1 | 50.3% (inactive)
COc1ccc2c(c1)[n+]([O-])c(-c1ccc(C)cc1)c(N)[n+]2[O-] | 99.3% (active)
C=CCc1cc([N+](=O)[O-])ccc1O | 94.6% (active)
CC(C)C1=CC23CCC4C(C)(C(=O)O)CCCC4(C)C2CC1c1c(O)ccc(O)c13 (stereo not drawn) | 99.3% (active)
NC(=O)C(CCc1cccc2ccccc12)c1ccccc1 (stereo not drawn) | 36.3% (inactive)
CC(CO)CCC(=O)C(C)C1C(=O)CC2CC3CC(O)CCC3(C)CC21C (stereo not drawn) | 84% (active)
Oc1c(Cl)cc(Cl)cc1/C=C1\C=Nc2ccccc21 | -14.2% (inactive)
CCCC(C(=O)OCCN1CCCC1(C)C)C1CCCC1 (stereo not drawn) | 48% (inactive)
OCCN1CCN(CCCN2c3cc(Cl)ccc3Sc3ccsc32)CC1 | 98.7% (active)
O=C(O)/C=C/c1ccc2c(c1)CCCC2 | 73.5% (active)
CC(NNC(=S)N1CCCC1)c1ccc2ccccc2n1 (stereo not drawn) | 98% (active)

Compound | growth inhibition
c1cc(CCSSCCc2ccncc2)ccn1 | 33.5% (inactive)
CCOC(=O)C(N=Nc1ccc(Br)c(C)c1)C(C)=O (stereo not drawn) | 98% (active)
N#CC(C(=O)CCCC(=O)Nc1cccc([N+](=O)[O-])c1)c1cccc2ccccc12 (stereo not drawn) | 17.1% (inactive)
Cc1ccc(S(=O)(=O)NNC(=O)c2sc(-c3nc(C)c(C(=O)NNS(=O)(=O)c4ccc(C)cc4)s3)nc2C)cc1 | 83.5% (active)
Nc1nc(Cl)cc(Nc2ccc(Cl)c(Cl)c2)n1 | 95.8% (active)
CN(C)C=Nc1c2ccccc2nc2ccccc12 | 68.7% (inactive)
Cc1cc(N=[N+]=[N-])c2cc(C3CCCCC3)ccc2n1 | 97.8% (active)
CCN(CC)C(=O)CCCCC(=O)OC(C)C | -24% (inactive)
CC12CCC(C(Br)(Br)C1=O)C2(C)C (stereo not drawn) | 72.1% (active)
CCCCCCCCN(CCCCCCCC)C(=O)C(C)O (stereo not drawn) | 97.7% (active)
O=C1C=CC(=O)C1=Cc1ccc(Cl)c(Cl)c1 | 98.7% (active)
COc1ccc([N+](=O)[O-])cc1NC(=O)Nc1ccc(C(=O)OCC(C)C)cc1 | 68.2% (inactive)
CCOC(=O)n1c2ccccc2c(=O)n1CCO | 87.7% (active)
CC(=O)OC12CCC3C4CC=C5CC(O)CCC5(C)C4C(=O)C3C1(C)N1CC(C)CC(O)C1C2C (stereo not drawn) | 62.2% (inactive)
Cc1cccnc1NC(=S)Nc1ccccc1Cl | 93.2% (active)
CS(=O)(=O)OCCN(CCOS(C)(=O)=O)c1ccc(C=Nc2ccc(-c3cnc(-c4ccc(Cl)cc4)s3)cc2)c(Cl)c1 | 93.8% (active)
CC1(Cc2ccccc2)CCCC(C=O)C1=O.[Cu+2] (stereo not drawn) | 94.7% (active)
C[N+]1(c2ccccc2)C=C(c2ccccc2)SC1=S (stereo not drawn) | 60.5% (inactive)
CC12CCC3c4cc(O)ccc4CCC3C1CCC2O (stereo not drawn) | 58.2% (inactive)
